Over roughly 33,000 sequences, “E-score (-0.5 to 0.5)” has its median near -0.017; the highest 2% begin near 0.3. For the sample, the highest values were picked, then their nearest neighbours and some sequences at random.
Target: T1, Sut1 (UniProt P53032)
T1 sequence: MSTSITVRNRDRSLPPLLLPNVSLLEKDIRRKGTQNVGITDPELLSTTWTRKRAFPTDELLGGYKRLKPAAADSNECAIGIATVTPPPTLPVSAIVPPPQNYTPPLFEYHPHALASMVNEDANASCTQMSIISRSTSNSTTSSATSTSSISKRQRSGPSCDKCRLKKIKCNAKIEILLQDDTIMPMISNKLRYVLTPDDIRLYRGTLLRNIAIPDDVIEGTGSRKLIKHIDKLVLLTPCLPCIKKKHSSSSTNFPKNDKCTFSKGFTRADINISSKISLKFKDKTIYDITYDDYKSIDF
Assay: PBM E-score (8-mer binding enrichment) (E-score (-0.5 to 0.5)); higher = stronger / more preferred TF binding
Conditions: protein concentration: 200 nM; construct: GST-full length
Outline: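 Each ungapped eight-base word and its reverse complement, pooled, received an E-score from the Universal PBM Analysis Suite. Underlying scans, normalised with masliner, recorded fluorescent anti-GST bound to GST-tagged yeast transcription factors. These were applied at about 100-200 nM to universal all-10-mer Agilent arrays double-stranded by primer extension.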

Row | Sequence | PBM E-score
1 | GGACTTAC | 0.352
2 | GGAACTCC | 0.356
3 | CGACGGGC | -0.197
4 | ATCCGGAA | 0.303
5 | ATGACAAT | 0.198
6 | CGATTCTA | -0.0107
7 | CGGACTCC | 0.475
8 | GTGATAAA | 0.0786
9 | AGCGTCCC | -0.168
10 | GAGTTGTA | 0.317
11 | CGTCTTGA | 0.0919
12 | CATGCAGA | -0.15
13 | AGGCTACG | -0.345
14 | CGAGTAGA | -0.0364
15 | CGGGGCTC | 0.0261
16 | CAGCGGGG | -0.149
17 | CATATGCG | -0.0808
18 | ATCCGGAC | 0.362
19 | GATAAAAA | 0.263
20 | CTTTAATC | 0.183
21 | GCTTCCCA | -0.179
22 | ATTCCGGG | 0.295
23 | CTTGAAAA | 0.0874
24 | GGCCGGCC | -0.0421
25 | ATTGTCCA | -0.0211

Row | Sequence | PBM E-score
26 | AAATGTAT | 0.304
27 | ACTTAAAA | 0.307
28 | CTCGCCAG | -0.204
29 | AAATCGGG | 0.0832
30 | CTCCGTGA | 0.407
31 | ATGTGATC | 0.144
32 | GTAATTTA | 0.221
33 | ACCGGACT | 0.485
34 | ACATTAAA | 0.259
35 | CTCAGGAC | -0.127
36 | GAACTGTC | 0.00324
37 | GCAACGCC | -0.114
38 | GATTCGCA | 0.113
39 | CCCTTCAA | -0.068
40 | AGTCCGTC | 0.424
41 | ACCTTCGG | 0.147
42 | ACTTCGGA | 0.397
43 | AGCCACTG | -0.0195
44 | ATGTAATA | 0.307
45 | CAGTCCGC | 0.196
46 | CCTTCGGC | -0.233
47 | CTTTTGAA | 0.152
48 | ACGGACTA | 0.431
49 | ACTTATAG | 0.0142
50 | CCTTTGAA | -0.0516

Row | Sequence | PBM E-score
51 | ACCCAGAC | -0.0554
52 | ACTCCGTG | 0.473
53 | AAGAAAAA | 0.319
54 | GTCCCCGA | 0.066
55 | AGACCAAG | 0.186
56 | CCGATAAC | 0.18
57 | CATTGATA | 0.139
58 | TATATAAA | 0.248
59 | AACTAACA | 0.0858
60 | CATACGGC | -0.156
61 | AAATATGC | 0.054
62 | CCGGAGAA | 0.397
63 | CACTCCAC | -0.0759
64 | AGTAAACG | -0.0776
65 | AACTCGGA | 0.341
66 | CTTACTTA | 0.11
67 | TAATTAGA | 0.218
68 | CGAGCCCG | -0.187
69 | ACAGTCCA | 0.0821
70 | ATTTTATC | 0.321
71 | GCCGAGCC | -0.0648
72 | AACCGGAC | 0.345
73 | AGCGCCCT | -0.128
74 | CGGACATA | 0.433
75 | GCCGTTAA | 0.092

Row | Sequence | PBM E-score
76 | GTCCGCAC | 0.247
77 | AAACAAAC | 0.165
78 | GCGGGAGC | -0.162
79 | ATTCGGAC | 0.455
80 | AGCGGACA | 0.107
81 | AAATCGGA | 0.397
82 | CTCGGTGC | -0.02
83 | AGTACTCG | 0.0601
84 | AGGACTAG | -0.0577
85 | ATTCCGGC | 0.177
86 | CGCCATTA | 0.0246
87 | AGCGGTAT | 0.0737
88 | CTTATTTC | 0.207
89 | TACAGCGA | -0.145
90 | GTTTAAAA | 0.19
91 | GGGATGGA | -0.0689
92 | AAATGTAG | 0.0326
93 | TCCGAACA | 0.399
94 | TAAAGAAA | 0.301
95 | CTCATTAA | 0.119
96 | AGGATCGC | -0.214
97 | AAATTAAT | 0.292
98 | GATTATTA | 0.229
99 | CCCCCGAG | -0.343
100 | ATCTCCCA | -0.155

Row | Sequence | PBM E-score
101 | GCCTGTCC | -0.154
102 | AGGTCTAT | -0.0267
103 | GAAACAAC | 0.107
104 | TATAATCA | 0.203
105 | AATCGGAG | 0.396
106 | GTAAAATA | 0.145
107 | AATATATG | 0.242
108 | GAATCGCA | -0.0351
109 | AAGTCGGA | 0.226
110 | AATTTCTA | 0.285
111 | AGCCCGGG | 0.0766
112 | AACAGAAT | 0.0169
113 | CCGAAAAA | 0.352
114 | ATGGAGAA | 0.108
115 | ATGAGACA | -0.0116
116 | CGACTTGA | 0.06
117 | AGGCCTTA | -0.127
118 | ACCTCCGC | -0.104
119 | AACTCGAA | -0.0516
120 | CAACGGAA | 0.25
121 | ACACTGGT | -0.102
122 | CGATCGGA | 0.246
123 | AAGGGATG | -0.0899
124 | CCGGAGAC | 0.328
125 | ATTTTACC | 0.352

Row | Sequence | PBM E-score
126 | ACCCAACG | -0.0276
127 | CATTCTCC | 0.118
128 | CAGTCACA | -0.17
129 | CGTTGCAG | -0.136
130 | CTATTGAA | 0.226
131 | ACCGCAAT | 0.1
132 | AACAATAA | 0.192
133 | GATCCGGC | 0.0532
134 | AACTAGCG | -0.0241
135 | ATCGGACG | 0.0416
136 | ACTCCCGG | 0.174
137 | ACACGGAT | 0.0295
138 | TATAAATA | 0.343
139 | AACAAGTT | 0.132
140 | GAATTATC | 0.0676
141 | CGGAGCCG | 0.338
142 | AGTTAATA | 0.331
143 | AGACCACC | -0.0644
144 | GTAATTAA | 0.161
145 | CGTAGGCA | -0.169
146 | AGGTCCGG | 0.461
147 | CACCGAAC | -0.0118
148 | TATACTGA | 0.292
149 | AATTCCGC | 0.192
150 | CCTCCGTA | 0.0232

Row | Sequence | PBM E-score
151 | GACTTCGC | 0.0243
152 | AATCGGCA | 0.107
153 | CCACGGAC | 0.202
154 | ATCCGGAT | 0.257
155 | AGGTCCAG | -0.0827
156 | CGATACTA | 0.193
157 | CGGCGTAG | -0.176
158 | ACATATAC | 0.088
159 | GAGGCTCC | 0.0186
160 | AGATATAG | 0.18
161 | CAGTGGTC | -0.165
162 | GAAAGGGC | 0.00203
163 | TTCGCAAA | 0.303
164 | CCCCGGCC | -0.173
165 | CACTCCTG | -0.0764
166 | AGTAGACC | -0.172
167 | AGATATAC | 0.0915
168 | CGCGAACG | -0.0292
169 | GTTTCGAA | 0.0889
170 | AACTTATA | 0.31
171 | CGTTTATC | 0.171
172 | AGGGACTC | -0.186
173 | GCGGACTA | 0.404

From the supplement of paper PMC3334620
